Screens from PubChem BioAssay.
The list is not random: actives were taken first. Their share in the collection is about 9%.
PLK1 PBD block: inhibitors of human PLK1 polo-box domain binding | AID 720504 | Plk1 PBD binding of FITC phosphopeptide, fluorescence polarization | 2.8% of 360,000 active | Potency, µM, inactives show max response, negative = inhibition, actives largely listed as inhibitors; further: series mostly up to about 57 µM; on the % scale 0 is the no-effect control and ±100 the full control effect; nearly all actives have a fitted effect of over 65% in size
Target sequence (P53350 whole entry, looked up, the tested form may be a part): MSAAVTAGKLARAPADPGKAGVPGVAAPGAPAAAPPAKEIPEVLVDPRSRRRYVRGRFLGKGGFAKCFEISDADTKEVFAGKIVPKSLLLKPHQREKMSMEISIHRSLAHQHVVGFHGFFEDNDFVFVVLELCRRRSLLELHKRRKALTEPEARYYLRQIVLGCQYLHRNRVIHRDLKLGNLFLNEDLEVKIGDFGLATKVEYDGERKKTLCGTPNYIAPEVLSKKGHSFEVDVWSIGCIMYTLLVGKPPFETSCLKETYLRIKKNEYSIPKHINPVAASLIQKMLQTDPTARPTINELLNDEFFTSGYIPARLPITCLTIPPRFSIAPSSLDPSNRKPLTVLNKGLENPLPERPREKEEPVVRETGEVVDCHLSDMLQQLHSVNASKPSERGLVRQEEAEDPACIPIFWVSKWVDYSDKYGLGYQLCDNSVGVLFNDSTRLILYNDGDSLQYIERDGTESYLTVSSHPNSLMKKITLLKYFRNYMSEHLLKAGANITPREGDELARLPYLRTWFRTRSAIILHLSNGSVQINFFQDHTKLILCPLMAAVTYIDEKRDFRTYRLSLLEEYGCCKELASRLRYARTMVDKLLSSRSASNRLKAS
HP1b binding inh: inhibitors of HP1-beta chromodomain binding to methylated histone tails. P83916. AlphaScreen HP1-beta / biotin-H3K9me3 peptide binding. Potency, µM (highest dose often 114 µM), without a hit: at the top dose activity change, negative = inhibition, hits mostly inhibitors. 0.56% of 390,000 active; further: nearly all actives have a fitted effect of over 70% in size
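Compound inhibition of the preformed complex between 50 nM HP1-beta and 50 nM biotinylated H3K9me3 peptide was read by AlphaScreen. Buffer was PBS pH 7.4 with 0.01% Tween-20. Incubations ran 30 min at room temperature, with 10 ug/mL donor/acceptor beads.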
G9a inh: blocks human histone lysine methyltransferase G9a; Q96KQ7; G9a H3K9 monomethylation, AlphaScreen, 2 h; Potency, µM (top dose mostly 102 µM), for the others: top-dose activity, negative = inhibition, actives largely listed as inhibitors; 8.8% of 350,000 active; AID 504332; further: on the % scale 0 is the no-effect control and ±100 the full control effect; nearly all actives have a fitted effect of over 75% in size
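Compounds were preincubated with 20 nM G9a for 15 min, after which biotinylated H3K9 peptide (500 nM) and SAM (20 uM) started a 2 h room-temperature reaction. Monomethylated product was quantified by antibody-based AlphaScreen chemiluminescence.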
JMJD2A Tudor: JMJD2A Tudor domain (human) inhibition; 4.4% of 390,000 active; AlphaScreen JMJD2A-Tudor / H3K4me3 peptide binding; Potency, µM (doses to about 114 µM), for inactives: at the top dose activity change, negative = inhibition, usual class: inhibitors; further: on the % scale 0 is the no-effect control and ±100 the full control effect; nearly all actives have a fitted effect of over 50% in size
ALOX12 inh: blocks human arachidonate 12S-lipoxygenase | P18054 | Potency, µM (top dose mostly 108 µM), without a hit: top-dose activity change, negative = inhibition, hits mostly inhibitors | 1.1% of 580,000 active | purified 12hLO, xylenol orange hydroperoxide absorbance; further: on the % scale 0 is the no-effect control and ±100 the full control effect
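Purified human 12hLO at 150 nM in 25 mM Hepes, 0.01% Triton X-100, pH 7.0, preincubated 15 min at room temperature with compound. Reaction started with 40 uM arachidonic acid, 30 min at room temperature. Hydroperoxide measured by Fe-xylenol orange, 573/405 nm absorbance ratio.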
BAZ2B inh: BAZ2B (human) inhibition | Potency, µM (doses to about 114 µM), without a hit: top-dose activity change, negative = inhibition, most hits filed as inhibitors | AID 504333 | Q9UIF8 | 4.4% of 360,000 active | AlphaScreen BAZ2B-H3K14Ac peptide displacement; further: on the % scale 0 is the no-effect control and ±100 the full control effect; nearly all actives have a fitted effect of over 60% in size
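AlphaScreen displacement: compounds (up to 110uM) incubated 30 min at room temperature with a preformed 50 nM BAZ2B/50 nM biotinylated H3K14Ac peptide complex in PBS pH 7.4 with Tween-20. Donor and acceptor beads at 10 ug/mL final added, 20 min light-protected before reading.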
An asterisk follows results filed as active; ? = inconclusive; · = no result given; ! = not active in a repeat; [ ] = another dose, or the depositor's remark. The call rests on the fitted dose curve; in most records, active means well fitted curve in the direction sought with a large enough effect; inconclusive means small, poorly fitted or top-dose-only effect, or another doubt; inactive means no such curve, though single readings can be large; an effect the other way counts as inactive or inconclusive. Potency means the concentration at half of the fitted maximal effect.

SMILES	PLK1 PBD block	HP1b binding inh	G9a inh	JMJD2A Tudor	ALOX12 inh	BAZ2B inh
COc1cc2c(cc1OC)C(c1ccc(C)cc1)NC(=O)C2 (configuration not stated)	-5.0%	-6.3%	25.4%[59 µM]	-12.1%	12.9%	-25.6%
COc1ccc(S(=O)(=O)Nc2ccccc2C(=O)Nc2nc(-c3ccc(F)cc3)cs2)cc1OC	23.8µM*	-21.1%	?	?	-17.9%	?
Oc1[nH]c(=S)sc1/C=C1\C(c2ccccc2)=Nc2ccccc21	-22.2%	-14.3%	2.51µM*	15.8µM*	?	?
O=[N+]([O-])c1cnccc1Nc1ccc(F)cc1	-14.2%	22.4%	13.4%[59 µM]	4.6%[11.4 µM]	-8.9%	6.7%
CCC(=O)Nc1nc(CC(=O)Nc2ccccc2OC)cs1	-1.3%	27.8%	-3.2%[59 µM]	-9.1%	8.7%	-7.1%
Brc1ccc(-c2ncc(-c3ccccc3)cn2)cc1	-2.1%	54.6%	-9.8%	-2.5%	347.7%	?
C#CCOCCOCCOCCNc1nc(N2CCOCC2)nc(N2CCN(C(=O)[C@H](CCCCN)n3cc([C@@H](N)CO)nn3)CC2)n1	-4.4%	17.3%	-29.6%[12.7 µM]	79.4µM*	-22.8%	50.1µM*
CCC(C(=O)NC1CCCCC1)n1c(SCc2cccc(C)c2)nc2ccncc21 (configuration not stated)	-4.1%	10.1%	50.1µM*!	-31.2%	-6.3%	0.3%
CCCNC(=O)CN1CCN(c2ncc(NC(=O)c3ccc(Cl)cc3)cc2C(=O)O)CC1	·	-23.1%	?	70.8µM*	3.3%	50.1µM*
CN1CCN(Cc2ccc(Sc3ccc(Cl)cc3)c([N+](=O)[O-])c2)CC1	-17.7%	-28.8%	-44.4%	?	?	31.6µM*
O=C(CSc1nnc(-c2ccco2)c(-c2ccco2)n1)Nc1ccccc1	18.9µM*	22.4µM*	-3.2%[2.33 µM]	50.1µM*	?	20µM*
COCCNc1oc(COc2ccccc2C)nc1C#N	·	·	·	·	42.5%	·
CCSc1nnc(NC(=O)CSc2nnc(Cc3cccn3C)n2-c2ccc(F)cc2)s1	-2.1%	27.5%	-8.6%	-11.1%	24.6%	-3.0%
CCOC(=O)N1CCN(c2cc3[nH]c(=S)[nH]c3cc2F)CC1	-13.3%	-29.3%	2.24µM*	44.7µM*	?	4.0%
Cc1ccc(OCC(=O)Nc2cc(C(=O)O)cc(C(=O)O)c2)cc1C	2.99µM*	-11.1%	?	8.91µM*	-2.0%	-12.8%
C=CCOc1ccc(C2C(C(=O)c3cccs3)=C(O)C(=O)N2c2nnc(C)s2)cc1 (configuration not stated)	?	9.5%	·	?	?	·
O=C(COC(=O)C1CCN(c2ccc(C(F)(F)F)cn2)CC1)NCc1ccc(Cl)cc1Cl	-4.9%	25.7%	-1.4%	-3.4%	?	4.9%
Cc1cccc(OCC(=O)Nc2ccc(N3CCN(C(=O)c4ccco4)CC3)cc2)c1	-5.3%	0.0%	79.4µM*	-33.3%	4.2%[57.4 µM]	-37.6%
CC1(c2ccco2)NC(=O)NC1=O (configuration not stated)	23.8µM*	-15.6%	20.2%[59 µM]	-2.3%[11.4 µM]	-5.9%	-3.5%
COC(=O)c1cc(OC)c(OC)cc1NC(=S)NC(=O)c1ccco1	-22.3%	23.9%	?	-2.7%	30.4%	-16.3%
N[C@H](COP(=O)(O)O)C(=O)O	·	·	33.5%[59 µM]	·	·	·
COc1ccc(OC)c(CNc2sc3c(c2C(=O)Nc2cc(OC)ccc2OC)CCCC3)c1	·	-21.0%	11.2µM*	?	?	22.4µM*
CCOC(=O)c1cc(-c2ccccc2)sc1NC(=O)COC	-18.1%	4.4%	10.8%[0.501 µM]	3.5%	-6.0%	-24.2%
Cc1ccc(C2C(C#N)=C(N)Oc3n[nH]c(-c4cccnc4)c32)o1 (configuration not stated)	?	30.9%	79.4µM*	-7.7%	-9.2%	?
Cc1nc(CN2CCN(S(=O)(=O)c3c(Cl)cc(Br)cc3Cl)CC2)cs1	-3.4%	-0.3%	22.4µM*	35.5µM*	?	79.4µM*
SMILES	PLK1 PBD block	HP1b binding inh	G9a inh	JMJD2A Tudor	ALOX12 inh	BAZ2B inh
O=C(c1ccc(Cl)cc1)N1CCC(N2CCOCC2=O)CC1	·	·	·	·	7.4%[6.33 µM]	·
C=CCNC(=S)N(Cc1ccc(C)cc1)Cc1ccco1	·	·	·	·	1.6%	·
Cc1ccc(C(=O)Oc2ccc(Br)cc2C(=S)N2CCOCC2)cc1	?	?	39.8µM*	-21.4%	?	-13.5%
CCc1ccc(NC(=O)CN2CCCN(Cc3cccc(Cl)c3)S2(=O)=O)cc1	·	16.0%	-5.7%[59 µM]	-3.4%	-13.9%	-7.6%
COCCSc1ccccc1C(=O)N1CCC(Cc2ccccc2)CC1	0.7%	30.1%	·	-3.8%	0.0%	-19.3%
Cc1ccc(-c2c(C(N)=O)c(C)nc3sc4c(c23)CCCC4)cc1	·	·	·	·	7.5%	·
COc1cc(/C=C2/CCC/C(=C\c3cc(O)c(OC)c(Cl)c3)C2=O)cc(Cl)c1O	-26.5%	-15.5%	35.5µM*	?	3.7%	?
C=CCOc1ccc(CNc2ccc3[nH]c(=O)[nH]c3c2)cc1OC	-8.8%	6.2%	44.7µM*	-11.3%	-2.3%	-27.3%
c1cc2c3c(cccc3c1)NC1(CCCC1)N2	-15.9%	-16.4%	·	?	?	·
CCc1ccccc1NC(=O)C1C2C=CC(O2)C1C(=O)O (configuration not stated)	-6.0%	76.5%	35.5µM*	4.5%	?	-5.0%
CCOC(=O)C1=C(O)/C(=C\c2cc(C)n(-c3ccccc3F)c2C)N=C1C	-27.5%	20.4%	?	?	?	?
COc1ccc(C2C=C(c3ccc(Br)s3)Nc3ncnn32)cc1OC (configuration not stated)	·	·	11.2µM*	·	·	?
COc1ccc(C(=O)OCC(=O)Nc2cc(C)c(C)cc2[N+](=O)[O-])cc1	-10.3%	26.6%	-3.0%[59 µM]	-26.5%	-6.1%	-18.9%
S=c1[nH]c2cc3c(cc2[nH]1)OCCCO3	·	·	·	·	-22.5%	·
CCOc1cc(N2CCOCC2)c(OCC)cc1NC(=O)CSc1n[nH]c(N)n1	-0.5%	19.0%	-39.7%	-4.2%	1.2%	?
NC(=O)c1ccccc1NC(=O)c1ccc2ccccc2c1	-20.0%	20.9%	-10.4%	-4.0%	12.5%	3.2%
C=CCOc1cccc(CNCC)c1	·	·	·	·	4.8%	·
